Compound activity (PubChem)
In the library only some 12% were active in any assay of this set; here they are far more common.
NS1 function inh: blocks influenza NS1 protein function | Potency, µM (titrated, usually from 46.1 µM), inactives show at the top dose activity, positive = more growth | 270,000 compounds, 0.4% hits | AID 2326; calls by dose curve; further: actives are rising curves; nearly all actives have a fitted effect of over 50% in size
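Read-out: OD600 growth recovery of NS1-expressing budding yeast. Cells grown overnight at 30C in -URA glucose medium, washed, resuspended and diluted 1:100 in 2% galactose assay medium, pH 6.0. Same strain lacking NS1 served as positive control.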
SARS PLpro yeast: inhibitors of SARS-CoV papain-like protease in yeast | Potency, µM (doses to about 32.9 µM), without a hit: top-dose activity, positive = growth rescue, usual class: activators | AID 485353 | S. cerevisiae expressing SARS-CoV PLpro, growth rescue | 330,000 compounds, 0.19% hits; calls by dose curve; further: 0% is about no effect; nearly all actives have a fitted effect of over 55% in size
HCV inhibitor: blocks hepatitis C virus; Potency, µM (doses to about 41.8 µM), without a hit: at the highest dose activity change, negative = inhibition, most hits filed as inhibitors; Huh7.5.1 HCVcc-Cre infection, luciferase reporter, 44 h; 340,000 compounds, 3.4% hits; further: on the % scale 0 is the no-effect control and ±100 the full control effect
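After 44 h co-culture of compound, cells and HCVcc-Cre (~0.5 moi), substrate is added for 15 min at room temperature and luciferase measured over 15 sec. Cells were seeded at 1,000/well and pre-cultured 4 h.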
Pf growth 96h: inhibits malaria parasite growth, 96 h; P. falciparum luciferase reporter growth, 96 h; Potency, µM (titrated, usually from 28.7 µM), for inactives: at the top dose activity change, negative = inhibition, most hits filed as inhibitors; 320,000 compounds, 6.9% hits; further: on the % scale 0 is the no-effect control and ±100 the full control effect
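Delayed-death screen, second-generation endpoint: infected erythrocytes, 2% hematocrit, 0.05% parasitemia final; 96 hours at 37 C, 5% CO2; luciferase detection reagent; luminescence decrease equals reduced growth.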
Pf growth 48h: P. falciparum growth inhibition at 48 hours (one generation). P. falciparum luciferase growth in erythrocytes, 48 h. Potency, µM (doses to about 28.7 µM), inactives show at the highest dose activity change, negative = inhibition, actives largely listed as inhibitors. 310,000 compounds, 5.9% hits. AID 504832; further: on the % scale 0 is the no-effect control and ±100 the full control effect
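Growth was read as firefly luciferase luminescence after a 48 h, 37 C, 5% CO2 exposure of compounds to reporter-bearing P. falciparum cultures (0.1% parasitemia, 2% hematocrit final) in Albumax-supplemented RPMI 1640.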
AMA1 RON2 block: AMA1-RON2 (P. falciparum) interaction inhibition. Potency, µM (top dose mostly 58.2 µM), without a hit: top-dose activity change, negative = inhibition, hits mostly inhibitors. AlphaScreen AMA1-biotinylated RON2 peptide binding. AID 720542. 360,000 compounds, 0.2% hits;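 further: 0% = vehicle wells and -100% = peptide control; nearly all actives have a fitted effect of over 45% in size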
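AMA1 (3D7) with his tag at 25 nM final met compounds first, then biotinylated RON2 peptide at 25 nM; detection used donor plus acceptor beads, 10 µg/mL apiece, read by AlphaScreen after 30 min at room temperature.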
An asterisk follows results filed as active; ? = inconclusive; · = no result shown; [ ] = dose if it differs, or a comment. Unless noted, the call rests on the fitted dose curve; in most records, active means well fitted curve in the direction sought with a large enough effect; inconclusive means small, poorly fitted or top-dose-only effect, or another doubt; inactive means no such curve, though single readings can be large; an effect the other way counts as inactive or inconclusive. Potency means the concentration at half of the fitted maximal effect.

SMILES | NS1 function inh | SARS PLpro yeast | HCV inhibitor | Pf growth 96h | Pf growth 48h | AMA1 RON2 block
Cc1[nH]n(-c2ccccc2)c(=O)c1/C=N/NC(=O)c1cccc(F)c1 | -62.3% | 7.8% | 11.2µM* | -5.3% | 10.4µM* | 10.3%
CC(=O)N1CCc2ccc(S(=O)(=O)N3CCc4ccccc43)cc21 | 0.0% | -0.5% | 22.4µM* | 9.5% | 13.1µM* | -0.7%
O=C(O)c1cccc(NC(=S)N/N=C/c2ccccc2OCc2cccc(Br)c2)c1 | · | -1.8% | ? | ? | -5.8% | 17.6%
CC(=O)N/N=C/c1ccc([N+](=O)[O-])o1 | · | · | · | 12µM* | ? | ·
CCc1ccc(/C=c2\s/c(=C\C(=O)C(C)(C)C)[nH]c2=O)cc1 | -92.7% | -27.9% | ? | · | 3.29µM* | -4.3%
Cc1ccc2c(c1)N(S(=O)(=O)c1ccc3c(c1)NC(=O)CC(=O)N3)CCO2 | 23.2% | 0.0% | -10.1% | 8.28µM* | 7.5% | 10.3%
CCOc1ccc(Oc2nc(Nc3ccc(C)cc3)nc(N(C)C)n2)nn1 | -32.2% | 2.7% | 11.2µM* | · | 2.7% | 1.1%
COc1cc(C2c3c(n[nH]c3C)C(=O)N2c2ccc(Br)cc2)ccc1O (stereo unspecified) | 10.4% | 2.1% | ? | -4.7%[5.75 µM] | 36.2% | -0.3%
COc1ccc(N2C3=C(CC4=C2CC(C)(C)CC4=O)C(=O)CC(C)(C)C3)cc1 | 20.4% | 1.4% | ? | 13.1µM* | 9.28µM* | -6.3%
N=c1c(C(=O)NC2CCCCC2)cc2c(=O)n3ccccc3nc2n1Cc1ccc(F)cc1 | 22.3% | 0.1% | -26.0% | ? | 2.08µM* | -2.3%
COc1ccc(S(=O)(=O)N2CCOC2CNC(=O)C(=O)NCCN2CCOCC2)cc1C (stereo unspecified) | 4.9% | 2.1% | · | -1.2% | 0.3% | 9.8%
Nc1c(C(=O)NCCC2=CCCCC2)sc2ccc(S(=O)(=O)N3CCCCC3)cc12 | ? | 3.1% | -29.8% | ? | 13.1µM* | 18.8%
CCCNS(=O)(=O)c1cc(CN2C(=O)c3cccnc3C2=O)ccc1OC | 5.7% | -0.6% | 6.1% | ? | 3.6% | 20.9%
CCN(CC)C(=O)C1CCCN(C(=O)Nc2ccc3nsnc3c2)C1 (stereo unspecified) | -7.9% | 3.1% | 31.6µM* | ? | · | 8.1%
Cn1c(CN2CCCCC2)nc2cc(NC(=O)c3ccc(F)cc3)ccc21 | -7.3% | 0.1% | 10µM* | ? | 24.7% | 53.0%
COc1cc(C(=O)OCC(=O)Nc2ccc(N3CCOCC3)cc2)ccc1OCC(C)C | · | · | -0.9% | 6.2% | -16.5% | -4.8%
CCOc1ccc(NC(=O)CN(C)C(=O)c2cn(-c3ccc(F)cc3)nc2-c2cccc(OC)c2)cc1OCC | · | -22.0% | ? | ? | 11.7µM* | -9.8%
Cc1ccc(-c2ccccc2[C@@H]2C[C@H]3CN(C)C(=O)[C@]34CCCN24)o1 | 1.7% | -1.5% | 10.5% | -11.6% | -4.3% | 8.8%
CN(C)/C=N/S(=O)(=O)c1ccc(Cl)c(Cl)c1 | -1.8% | 0.5% | 5.0% | -1.5% | 2.0% | -3.9%
CCN(CC)S(=O)(=O)c1ccc(C(=O)NCc2n[nH]c(=S)n2-c2ccc(Cl)c(Cl)c2)cc1 | · | 2.5% | 0.7% | ? | 2.8% | 82.2%
CC(C)[C@H](NS(=O)(=O)c1cccc(Cl)c1)C(=O)OCC(=O)NC(=O)CN1CCCC1=O | · | -4.4% | -2.4% | -0.5% | -18.9% | -3.0%
Cc1cccc(C)c1NC(=O)C1(C)CN(S(C)(=O)=O)CC(=O)N1CCc1c[nH]c2ccccc12 (stereo unspecified) | · | · | · | · | · | 10.4%
O=C(O)c1cccc(N2CCCC2)c1 | -8.4% | 3.2% | 25.3% | 9.28µM* | 5.7% | -6.6%
Cc1ccc(S(=O)(=O)N2CCC(C(=O)O)(c3ccccc3)CC2)cc1 | -10.6% | · | · | · | · | ·
CC1CCCCN1Cc1c(O)ccc2c(=O)c(-c3nc4ccccc4s3)coc12 (stereo unspecified) | 3.0% | 0.1% | ? | 10.4µM* | 2.08µM* | 35.6%
SMILES | NS1 function inh | SARS PLpro yeast | HCV inhibitor | Pf growth 96h | Pf growth 48h | AMA1 RON2 block
COc1cccc(NC(=O)CSc2nn3c(=O)c(C)nnc3s2)c1 | ? | -0.7% | -5.2% | 9.28µM* | ? | 21.1%
CN(c1ccccc1)S(=O)(=O)c1ccc(Cl)c(C(=O)Nc2ccc(N3CCOCC3)cc2)c1 | · | -1.1% | 15.8µM* | ? | ? | -10.1%
CC(Oc1ccc(Br)cc1)C(=O)NCC(c1cccs1)N1CCOCC1 (stereo unspecified) | · | · | 2.8% | -0.3% | ? | 35.0%
COCCCn1c(SCc2ccc(OC)cc2)nc2cc(OC)c(OC)cc2c1=N | 21.0% | -2.8% | ? | ? | ? | ?
N#Cc1c(-c2cccnc2)cc(-c2ccccc2)nc1N | 4.2% | -1.2% | 18.0% | 32.2% | 0.0% | 21.0%
OCCNc1c2c(nc3ccccc13)CCCC2 | 2.4% | 7.8% | -2.8% | -6.2% | 54.3% | 0.0%
CCCOC(=O)c1ccc(-[n+]2c(-c3ccccc3)cc(-c3ccccc3)cc2-c2ccccc2)cc1 | · | 1.5% | ? | 1.31µM* | 2.33µM* | 1.9%
COc1ccccc1NC(=O)C(C)OC(=O)/C(=C/c1ccccc1)NC(C)=O (stereo unspecified) | · | 8.4% | 18.1% | 2.4% | 13.6% | 27.7%
CN(C)Cc1csc(Nc2ccc(C(=O)c3ccccc3)cc2)n1 | · | · | · | · | · | 16.7%
O=C1NCCCC2c3c(cc(Br)c(O)c3Br)OC12N1CCOCC1 (stereo unspecified) | 6.2% | 6.3% | 8.6% | ? | 1.8% | ?
O=C(NNC(=O)c1ccccc1OCc1ccccc1Cl)c1csc(N2CCOCC2)n1 | -4.9% | -0.2% | 10µM* | ? | ? | 125.0%
COc1ccc(-c2cc(C(=O)N(C)CC(=O)Nc3ccccc3C(F)(F)F)c3ccccc3n2)cc1OC | · | · | ? | · | · | 70.3%
Cc1noc(C)c1COC(=O)c1ccccc1Sc1ccccc1C#N | -12.7% | 0.2% | ? | 11.7µM* | · | -0.8%
CN(C)S(=O)(=O)N1CCC(Oc2ccc(C(=O)NCC(C)(C)CO)cc2)CC1 | 2.2% | 0.4% | 18.3% | 1.65µM* | -17.0% | 15.6%
O=C(c1c(F)cccc1F)N1CCN(c2ccccc2F)CC1 | -19.1% | 9.8% | 5.3% | -7.5% | 5.9% | 6.6%
Cc1ccc(CC(=O)Nc2ccncc2)cc1 | 5.8% | 0.4% | 12.6µM* | ? | 40.3% | 5.1%
O=C(Cc1ccc(S(=O)(=O)N2CCOCC2)s1)Nc1cc(C(F)(F)F)cc(C(F)(F)F)c1 | · | -1.5% | 11.2µM* | ? | ? | 9.4%
CN1CCSc2ccc(C(=O)NCc3cccc(F)c3)cc21 | 9.2% | -15.3% | ? | 9.28µM* | -22.5% | -2.3%
